Source: the supplement of paper PMC10849652
Targets with a hit are over-represented here; the source holds about 8,800 in all. About 0.5% of all pairs of compound and target were hits.

Tests used:
Assay in all cases: log2 fold change, soluble protein after heating vs DMSO (PISA); higher = thermal stabilisation; K562 lysate, 10 uM; active = over 0.2 and 3.5 SD of the protein, either way, in both replicates (recomputed)
lapatinib = compound: CS(=O)(=O)CCNCc1ccc(-c2ccc3ncnc(Nc4ccc(OCc5cccc(F)c5)c(Cl)c4)c3c2)o1 [lapatinib]
Outline: (§1)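 The values are log-two fold changes in thermal stability compared with solvent controls and come from duplicates. They were obtained by TMTpro 16plex LC-MS/MS, with channel sums equalised, on the supernatant after 21,000xg for 90 min. That supernatant came from crude K562 extract at 1 mg/mL protein treated with 10 μM compound for 30 min, heated for 3 min across 48°C-58°C, pooled and brought to 0.5% NP-40 at 4°C.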

pictilisib = compound: CS(=O)(=O)N1CCN(Cc2cc3nc(-c4cccc5[nH]ncc45)nc(N4CCOCC4)c3s2)CC1 [pictilisib]
Outline: as §1

crizotinib = compound: C[C@@H](Oc1cc(-c2cnn(C3CCNCC3)c2)cnc1N)c1c(Cl)ccc(F)c1Cl [crizotinib]
Outline: as §1

[1] = compound: C[C@H](C1=CC=C(C=C1)C(=O)NC2=C3C=CNC3=NC=C2)N
Outline: as §1

duvelisib = compound: C[C@H](Nc1ncnc2nc[nH]c12)c1cc2cccc(Cl)c2c(=O)n1-c1ccccc1 [duvelisib]
Outline: as §1

gandotinib = compound: Cc1cc(Nc2cc(CN3CCOCC3)c3nc(C)c(Cc4ccc(Cl)cc4F)n3n2)n[nH]1 [gandotinib]
Outline: as §1

tozasertib = compound: Cc1cc(Nc2cc(N3CCN(C)CC3)nc(Sc3ccc(NC(=O)C4CC4)cc3)n2)n[nH]1 [tozasertib]
Outline: as §1

doramapimod = compound: Cc1ccc(-n2nc(C(C)(C)C)cc2NC(=O)Nc2ccc(OCCN3CCOCC3)c3ccccc23)cc1 [doramapimod]
Outline: as §1

bafetinib = compound: Cc1ccc(NC(=O)c2ccc(CN3CC[C@H](N(C)C)C3)c(C(F)(F)F)c2)cc1Nc1nccc(-c2cncnc2)n1 [bafetinib]
Outline: as §1

[2] = compound: Cc1cccc(CC(=O)N2CCc3c2ccc(-c2cn(C)c4ncnc(N)c24)c3F)n1
Outline: as §1

nilotinib = compound: Cc1cn(-c2cc(NC(=O)c3ccc(C)c(Nc4nccc(-c5cccnc5)n4)c3)cc(C(F)(F)F)c2)cn1 [nilotinib]
Outline: as §1

[3] = compound: Cc1nc(Nc2n[nH]c3c2CN(C(=O)N[C@H](CN(C)C)c2ccccc2)C3(C)C)c2sccc2n1
Outline: as §1

dasatinib = compound: Cc1nc(Nc2ncc(C(=O)Nc3c(C)cccc3Cl)s2)cc(N2CCN(CCO)CC2)n1 [dasatinib]
Outline: as §1

[4] = compound: Cc1ncc(-c2ccnc(Nc3ccc(S(C)(=O)=O)cc3)n2)n1C(C)C
Outline: as §1

[5] = compound: Cn1cc(-c2ccc3c(c2)CCN3C(=O)Cc2cccc(C(F)(F)F)c2)c2c(N)ncnc21
Outline: as §1

quisinostat = compound: Cn1cc(CNCC2CCN(c3ncc(C(=O)NO)cn3)CC2)c2ccccc21 [quisinostat]
Outline: as §1

tipifarnib = compound: Cn1cncc1[C@@](N)(c1ccc(Cl)cc1)c1ccc2c(c1)c(-c1cccc(Cl)c1)cc(=O)n2C [tipifarnib]
Outline: as §1

[6] = compound: NC(=O)Nc1cc(-c2cccc(F)c2)sc1C(=O)N[C@H]1CCCNC1
Outline: as §1

[7] = compound: NC(=O)c1cnc(N[C@@H]2CCCC[C@@H]2N)nc1Nc1cccc(-n2nccn2)c1
Outline: as §1

[8] = compound: NC1(c2ccc(-c3nc4ccn5c(=O)[nH]nc5c4cc3-c3ccccc3)cc2)CCC1
Outline: as §1

Measured: log2 fold change

CCNC (UniProt P24863)
UniProt P24863, sequence (P24863 whole entry, looked up): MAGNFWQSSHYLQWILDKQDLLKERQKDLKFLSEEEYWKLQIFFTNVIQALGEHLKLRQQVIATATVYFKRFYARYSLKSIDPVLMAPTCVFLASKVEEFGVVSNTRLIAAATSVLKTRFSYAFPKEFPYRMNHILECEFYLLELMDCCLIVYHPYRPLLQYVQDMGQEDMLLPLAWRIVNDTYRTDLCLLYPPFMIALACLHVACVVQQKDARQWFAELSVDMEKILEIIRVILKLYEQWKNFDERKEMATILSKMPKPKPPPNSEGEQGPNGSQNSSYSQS
active: doramapimod 0.332
inactive: lapatinib -0.108 | pictilisib 0.036 | crizotinib -0.037 | [1] 0.075 | duvelisib 0.009 | gandotinib -0.104 | tozasertib -0.025 | bafetinib -0.123 | [2] 0.015 | nilotinib 0.013 | [3] 0.035 | dasatinib 0.04 | [4] 0.202 | [5] -0.017 | quisinostat 0 | tipifarnib -0.049 | [6] 0.048 | [7] -0.007 | [8] -0.029

C18orf25 (UniProt Q96B23)
UniProt Q96B23, sequence (Q96B23 whole entry, looked up): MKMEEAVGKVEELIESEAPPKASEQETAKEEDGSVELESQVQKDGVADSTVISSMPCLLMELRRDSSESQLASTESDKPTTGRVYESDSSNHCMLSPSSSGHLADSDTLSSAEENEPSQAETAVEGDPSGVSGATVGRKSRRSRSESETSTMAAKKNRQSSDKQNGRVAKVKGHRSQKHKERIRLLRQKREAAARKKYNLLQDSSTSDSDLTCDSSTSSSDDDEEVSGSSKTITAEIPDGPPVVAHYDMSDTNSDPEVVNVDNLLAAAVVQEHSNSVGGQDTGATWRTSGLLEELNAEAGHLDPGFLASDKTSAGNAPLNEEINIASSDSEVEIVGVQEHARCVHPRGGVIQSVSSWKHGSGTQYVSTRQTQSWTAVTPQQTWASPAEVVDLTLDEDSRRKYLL
inactive: lapatinib 0.017 | pictilisib -0.003 | crizotinib -0.049 | [1] 0.022 | duvelisib -0.046 | gandotinib 0.019 | tozasertib -0.029 | doramapimod 0.019 | bafetinib -0.023 | [2] -0.098 | nilotinib 0.139 | [3] -0.014 | dasatinib -0.022 | [4] -0.018 | [5] 0.082 | quisinostat -0.007 | tipifarnib 0.003 | [6] 0 | [7] 0.011 | [8] -0.008

C18orf32 (UniProt Q8TCD1)
UniProt Q8TCD1, sequence (Q8TCD1 whole entry, looked up): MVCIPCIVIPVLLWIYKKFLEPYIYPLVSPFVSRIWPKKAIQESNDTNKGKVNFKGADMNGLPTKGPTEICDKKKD
inactive: lapatinib -0.012 | pictilisib 0.041 | crizotinib -0.07 | [1] -0.093 | duvelisib -0.203 | gandotinib 0.001 | tozasertib -0.011 | doramapimod -0.01 | bafetinib -0.04 | [2] 0.047 | nilotinib 0.058 | [3] -0.078 | dasatinib -0.026 | [4] 0.072 | [5] 0.167 | quisinostat 0.027 | tipifarnib 0.093 | [6] -0.11 | [7] -0.084 | [8] 0.062

CHD4 isoform 2 (UniProt Q14839)
UniProt Q14839, sequence (Q14839 whole entry, looked up): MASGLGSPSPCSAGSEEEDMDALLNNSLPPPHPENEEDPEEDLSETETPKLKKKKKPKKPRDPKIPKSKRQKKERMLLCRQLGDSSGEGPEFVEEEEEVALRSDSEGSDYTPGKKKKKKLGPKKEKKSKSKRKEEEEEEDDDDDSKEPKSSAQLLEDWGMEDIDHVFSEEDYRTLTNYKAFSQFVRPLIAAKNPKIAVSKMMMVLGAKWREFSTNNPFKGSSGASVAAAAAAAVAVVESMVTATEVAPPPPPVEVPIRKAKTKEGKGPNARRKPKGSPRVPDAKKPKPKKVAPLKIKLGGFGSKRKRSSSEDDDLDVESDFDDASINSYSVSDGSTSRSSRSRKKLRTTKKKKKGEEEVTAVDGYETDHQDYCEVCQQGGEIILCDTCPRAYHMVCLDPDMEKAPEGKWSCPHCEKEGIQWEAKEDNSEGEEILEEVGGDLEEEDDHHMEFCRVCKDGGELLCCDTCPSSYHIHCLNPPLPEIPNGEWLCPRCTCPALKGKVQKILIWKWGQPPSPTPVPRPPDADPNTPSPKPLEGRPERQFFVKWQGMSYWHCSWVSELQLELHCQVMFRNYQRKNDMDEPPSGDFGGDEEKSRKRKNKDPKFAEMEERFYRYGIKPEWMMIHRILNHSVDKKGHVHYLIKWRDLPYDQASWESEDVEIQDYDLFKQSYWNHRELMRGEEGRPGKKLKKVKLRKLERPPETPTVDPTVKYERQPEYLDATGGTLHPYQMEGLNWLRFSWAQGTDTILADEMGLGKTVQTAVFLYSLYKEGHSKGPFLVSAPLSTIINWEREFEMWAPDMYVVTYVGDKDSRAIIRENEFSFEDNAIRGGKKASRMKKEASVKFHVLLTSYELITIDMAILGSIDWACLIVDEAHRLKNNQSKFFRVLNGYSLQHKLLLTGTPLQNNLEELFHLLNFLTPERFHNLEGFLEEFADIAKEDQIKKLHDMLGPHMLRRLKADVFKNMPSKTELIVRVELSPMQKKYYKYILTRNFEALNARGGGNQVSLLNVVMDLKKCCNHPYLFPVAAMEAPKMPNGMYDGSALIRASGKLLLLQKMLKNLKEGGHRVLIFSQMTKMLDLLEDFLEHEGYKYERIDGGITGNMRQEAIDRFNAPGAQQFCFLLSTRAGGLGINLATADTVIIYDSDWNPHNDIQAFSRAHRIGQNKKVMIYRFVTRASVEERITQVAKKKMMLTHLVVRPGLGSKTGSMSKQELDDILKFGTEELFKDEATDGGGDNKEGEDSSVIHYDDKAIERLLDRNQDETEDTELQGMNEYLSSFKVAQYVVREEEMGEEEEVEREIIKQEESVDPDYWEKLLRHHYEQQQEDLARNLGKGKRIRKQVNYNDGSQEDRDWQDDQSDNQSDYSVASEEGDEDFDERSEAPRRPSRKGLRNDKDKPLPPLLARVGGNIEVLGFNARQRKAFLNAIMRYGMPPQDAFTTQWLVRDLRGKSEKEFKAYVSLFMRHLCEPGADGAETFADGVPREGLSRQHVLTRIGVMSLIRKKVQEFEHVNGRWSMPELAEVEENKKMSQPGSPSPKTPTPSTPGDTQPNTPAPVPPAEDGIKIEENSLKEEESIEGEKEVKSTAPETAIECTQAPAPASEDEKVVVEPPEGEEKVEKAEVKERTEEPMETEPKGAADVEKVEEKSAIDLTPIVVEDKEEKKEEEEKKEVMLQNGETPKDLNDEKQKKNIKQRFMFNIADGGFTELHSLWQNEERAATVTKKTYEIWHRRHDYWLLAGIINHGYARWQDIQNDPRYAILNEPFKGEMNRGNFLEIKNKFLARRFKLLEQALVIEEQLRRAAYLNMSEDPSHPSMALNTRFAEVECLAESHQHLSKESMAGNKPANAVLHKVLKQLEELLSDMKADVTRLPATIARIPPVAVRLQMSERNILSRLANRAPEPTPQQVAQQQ
inactive: lapatinib 0.003 | pictilisib -0.004 | crizotinib -0.007 | [1] -0.05 | duvelisib -0.038 | gandotinib 0.005 | tozasertib 0.011 | doramapimod 0.021 | bafetinib -0.05 | [2] 0.05 | nilotinib 0.006 | [3] 0.008 | dasatinib -0.011 | [4] -0.006 | [5] 0.015 | quisinostat -0.038 | tipifarnib -0.008 | [6] 0.031 | [7] 0.01 | [8] 0.001

C5orf51 (UniProt A6NDU8)
UniProt A6NDU8, sequence (A6NDU8 whole entry, looked up): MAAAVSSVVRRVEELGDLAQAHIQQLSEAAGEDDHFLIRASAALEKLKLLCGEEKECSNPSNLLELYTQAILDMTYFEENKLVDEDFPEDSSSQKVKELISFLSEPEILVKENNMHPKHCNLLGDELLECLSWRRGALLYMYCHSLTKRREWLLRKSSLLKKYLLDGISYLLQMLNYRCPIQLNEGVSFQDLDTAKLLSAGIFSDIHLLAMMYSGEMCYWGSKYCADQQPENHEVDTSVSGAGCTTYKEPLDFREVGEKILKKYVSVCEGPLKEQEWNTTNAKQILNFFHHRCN
inactive: lapatinib 0.018 | pictilisib -0.003 | crizotinib -0.024 | [1] 0.039 | duvelisib -0.023 | gandotinib -0.143 | tozasertib -0.037 | doramapimod -0.027 | bafetinib -0.031 | [2] -0.037 | nilotinib -0.061 | [3] 0.006 | dasatinib -0.029 | [4] 0.017 | [5] 0.02 | quisinostat -0.066 | tipifarnib 0.026 | [6] 0.1 | [7] 0.002 | [8] -0.023

CARD9 (UniProt Q9H257)
UniProt Q9H257, sequence (Q9H257 whole entry, looked up): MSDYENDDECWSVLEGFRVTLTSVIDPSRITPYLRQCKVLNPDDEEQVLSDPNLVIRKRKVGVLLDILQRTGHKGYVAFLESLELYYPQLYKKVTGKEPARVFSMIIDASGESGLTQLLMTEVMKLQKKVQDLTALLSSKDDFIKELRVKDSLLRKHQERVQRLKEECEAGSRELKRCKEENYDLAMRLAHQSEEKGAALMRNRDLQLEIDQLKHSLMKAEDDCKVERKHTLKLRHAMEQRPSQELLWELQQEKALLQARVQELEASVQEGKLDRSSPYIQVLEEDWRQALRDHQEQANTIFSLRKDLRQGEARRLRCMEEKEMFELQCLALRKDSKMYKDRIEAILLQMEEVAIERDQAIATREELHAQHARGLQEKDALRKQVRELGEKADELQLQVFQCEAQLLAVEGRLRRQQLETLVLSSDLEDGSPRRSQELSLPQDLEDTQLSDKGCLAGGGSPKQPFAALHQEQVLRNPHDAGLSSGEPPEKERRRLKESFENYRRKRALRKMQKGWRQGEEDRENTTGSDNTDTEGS
inactive: lapatinib -0.048 | pictilisib -0.035 | crizotinib -0.053 | [1] -0.016 | duvelisib -0.009 | gandotinib -0.032 | tozasertib 0.022 | doramapimod 0.032 | bafetinib -0.145 | [2] 0.03 | nilotinib 0.047 | [3] -0.037 | dasatinib -0.017 | [4] 0.028 | [5] 0 | quisinostat -0.032 | tipifarnib -0.035 | [6] 0.005 | [7] 0.034 | [8] -0.007

CAMLG (UniProt P49069)
UniProt P49069, sequence (P49069 whole entry, looked up): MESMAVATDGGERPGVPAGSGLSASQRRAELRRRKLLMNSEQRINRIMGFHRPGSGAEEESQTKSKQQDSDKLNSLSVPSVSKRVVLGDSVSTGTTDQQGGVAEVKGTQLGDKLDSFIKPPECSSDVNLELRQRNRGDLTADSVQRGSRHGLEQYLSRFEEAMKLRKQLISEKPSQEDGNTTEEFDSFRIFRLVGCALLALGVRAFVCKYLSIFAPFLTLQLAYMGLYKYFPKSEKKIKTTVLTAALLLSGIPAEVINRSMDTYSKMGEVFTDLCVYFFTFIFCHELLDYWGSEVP
inactive: lapatinib 0.009 | pictilisib -0.039 | crizotinib 0.014 | [1] 0.179 | duvelisib -0.001 | gandotinib -0.058 | tozasertib -0.037 | doramapimod -0.005 | bafetinib 0 | [2] -0.12 | nilotinib 0.048 | [3] -0.082 | dasatinib 0.017 | [4] -0.069 | [5] 0.064 | quisinostat 0.01 | tipifarnib -0.084 | [6] 0.005 | [7] -0.009 | [8] 0.046

CALB2 (UniProt P22676)
UniProt P22676, sequence (P22676 whole entry, looked up): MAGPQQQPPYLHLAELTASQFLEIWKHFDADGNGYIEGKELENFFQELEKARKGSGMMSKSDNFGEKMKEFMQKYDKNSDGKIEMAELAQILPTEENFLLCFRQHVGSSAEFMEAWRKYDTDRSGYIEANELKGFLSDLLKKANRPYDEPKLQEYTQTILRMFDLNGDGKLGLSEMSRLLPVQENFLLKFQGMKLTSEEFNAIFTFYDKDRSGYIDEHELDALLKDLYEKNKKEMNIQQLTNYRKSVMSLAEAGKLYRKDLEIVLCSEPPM
inactive: lapatinib 0.009 | pictilisib -0.07 | crizotinib 0.01 | [1] -0.041 | duvelisib 0.031 | gandotinib 0.092 | tozasertib 0.056 | doramapimod 0.003 | bafetinib 0.082 | [2] -0.007 | nilotinib 0.098 | [3] -0.085 | dasatinib -0.037 | [4] 0.056 | [5] 0.016 | quisinostat 0.091 | tipifarnib -0.079 | [6] -0.006 | [7] -0.004 | [8] 0.046
